Source: PubChem
PME-1 inh = PME-1 inhibitors via competitive probe labeling, primary screen, biochemical, fluorescence polarization, FP-Rh probe, HTS | recombinant PME-1 | 320,000 tested, 0.53% active | inhibition, % at 5.9 µM;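 active means inhibition above the campaign mean of all compounds plus 3 SD, cut at about 26% in these data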;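 further: competitive labeling of PME-1 active site by serine hydrolase directed probe; inhibitors block probe labeling so polarization falls and inhibition rises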
Target sequence (Q9Y570 whole entry, looked up): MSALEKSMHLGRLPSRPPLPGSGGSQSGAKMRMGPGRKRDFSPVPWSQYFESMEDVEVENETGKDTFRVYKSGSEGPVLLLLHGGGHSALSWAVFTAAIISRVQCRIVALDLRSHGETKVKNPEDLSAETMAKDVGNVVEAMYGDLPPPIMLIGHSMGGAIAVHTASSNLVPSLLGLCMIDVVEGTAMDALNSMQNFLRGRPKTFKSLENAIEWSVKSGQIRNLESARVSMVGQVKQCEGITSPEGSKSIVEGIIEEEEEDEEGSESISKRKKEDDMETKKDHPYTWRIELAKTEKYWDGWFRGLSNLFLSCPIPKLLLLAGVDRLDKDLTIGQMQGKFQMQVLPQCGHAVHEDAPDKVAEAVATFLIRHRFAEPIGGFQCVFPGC
PREPL inhibitor = PREPL enzyme inhibitors, primary screen, biochemical, fluorescence polarization | Prolyl endopeptidase-like (Homo sapiens), Q4J6C6 | recombinant PREPL, fluorescence polarization activity-based probe | inhibition, % at 5.96 µM | 320,000 tested, 0.68% active; in the data active means inhibition above about 43%
Fam108B inh = mouse Fam108B serine hydrolase inhibitors, primary screen, counter-screen for RBBP9 inhibitor project, biochemical, fluorescence polarization. recombinant Fam108B, FP-Rh probe fluorescence polarization. AID 1947, 2009. inhibition, % at 9.51 µM. 300,000 tested, 0.33% active;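 active means inhibition above the screen mean inhibition plus 3 SD, computed separately per campaign, cut at about 18% in these data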;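 further: inhibitors lower polarization as less probe binds the enzyme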
LYPLA1 counter = LYPLA1 inhibitors, primary screen, counter-screen for PME1 inhibitor project, biochemical, fluorescence polarization, FP-Rh probe ABPP. 320,000 tested, 0.16% active. AID 2174, 2009. inhibition, % at 5.9 µM. Acyl-protein thioesterase 1 (Homo sapiens), O75608. recombinant LYPLA1;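 active means inhibition above the mean of all tested compounds plus 3 SD, set per campaign, cut at about 14% in these data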;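 further: inhibitors block serine hydrolase probe labeling of LYPLA1 so polarization falls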
GSTO1 counter = inhibitors of recombinant GSTO1, primary screen, counter-screen for RBBP9 inhibitor project, biochemical, fluorescence polarization | Glutathione S-transferase omega-1 (Homo sapiens), P78417 | activity-based probe fluorescence polarization | inhibition, % at 5.96 µM | 300,000 tested, 1.1% active | AID 1974, 2009;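 active means inhibition above the campaign mean inhibition plus 3 SD, cut at about 35% in these data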
LYPLA2 inh = LYPLA2 inhibitors, primary screen, counter-screen for PME1 inhibitor project, biochemical, fluorescence polarization, FP-Rh probe ABPP | recombinant LYPLA2 | inhibition, % at 5.9 µM | 320,000 tested, 0.38% active | Acyl-protein thioesterase 2 (Homo sapiens), O95372;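 active means inhibition above the screen-wide mean plus 3 SD, limit set per campaign, cut at about 26% in these data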
Hits are given with their value; . = inactive; / = no result shown. The list is not random: actives were taken first. Their share in the collection is about 2%.

SMILES	PME-1 inh	PREPL inhibitor	Fam108B inh	LYPLA1 counter	GSTO1 counter	LYPLA2 inh
C#CCOCCOCCOCCNc1nc(N2CCN(C(=O)CCCCCCCCCCNC(=O)[C@H]([C@@H](C)CC)n3cc(CCCCN=C(N)N)nn3)CC2)nc(N2CCN(C(=O)CCCCCCCCCCNC(=O)[C@H](CCCCN)n3cc(C[C@@H](C)CC)nn3)CC2)n1	.	57	.	.	.	.
COc1ccc(C2=NN(Cc3c(F)cccc3Cl)C(=O)CC2)cc1	44.0	.	.	.	.	.
Cc1cc(-c2ccc(C(C)C)c(S(=O)(=O)Nc3cc(C)on3)c2)on1	.	.	.	.	.	.
CC/C(=N/O)c1cnnc(SC)n1	.	.	.	.	.	.
CCN(C(=O)COC(=O)c1cc(S(=O)(=O)N(C)C)ccc1Cl)C1CCS(=O)(=O)C1 (centres undefined)	.	.	.	.	.	.
O=C(Nc1ccc(Cl)cc1)N1CCN(c2ccccc2)CC1	.	.	.	.	.	.
CC(/C=C/c1ccco1)=N\NC(=O)c1cccnc1	.	.	.	.	.	.
Cc1nnc(Nc2ccccc2)n(N)c1=O	.	.	.	.	.	.
CC1COC(=O)C(NNc2ccc(Cl)c(Cl)c2)=N1 (centres undefined)	.	.	.	.	.	.
CCC(C)n1c(NC(=O)c2ccccc2)c(C#N)c2nc3ccccc3nc21 (centres undefined)	.	.	.	.	.	.
O=C(OCC#Cc1c(COC(=O)c2ccccc2)nnn1Cc1ccccc1)c1ccccc1	.	.	.	.	.	.
COc1ccccc1/C=C/C=N/n1c(-c2cc(-c3ccccc3)n[nH]2)n[nH]c1=S	27	.	.	.	.	.
Nc1c(C(=O)N2CCCCC2)sc2nc3c(cc12)CCCC3	.	.	.	.	.	.
CC(=O)n1cc(CO)c2ccccc21	.	.	.	.	.	.
Cc1ccc(C(=O)N/C(=C\c2ccc(-c3ccccc3[N+](=O)[O-])o2)C(=O)NCCCN2CCOCC2)cc1	.	.	.	.	36	.
O=C1c2cccc(OCC(=O)N3N=C(c4cccs4)CC3c3ccc(F)cc3)c2CCN1Cc1cccnc1 (centres undefined)	.	.	.	.	.	37.5
O=[N+]([O-])c1cc(S(=O)(=O)Nc2cccc(C(F)(F)F)c2)ccc1-n1nnc2ccccc21	32.9	.	.	.	.	.
Cn1c(=O)oc2cc(S(=O)(=O)NC3CCN(Cc4ccccc4)CC3)ccc21	.	.	.	.	37.1	.
O=C(/C=C/c1ccc(O)cc1)c1ccccc1	.	.	.	.	.	.
Cc1ccc(CC2CC(=O)N(C(Cc3ccccc3)C(=O)O)C2=O)cc1 (centres undefined)	.	.	.	.	36	.
Cc1ccc(C(C)NC(=O)c2cccs2)cc1 (centres undefined)	.	.	.	.	.	.
Cc1cc([N+](=O)[O-])ccc1NC(=O)C[n+]1ccc(N(C)C)cc1	.	.	.	.	.	.
O=C(Nc1cccc(S(=O)(=O)NC2=NCCC2)c1)c1cc(-c2ccco2)nc2ccccc12	.	.	.	.	60.5	.
CCOc1ccc(-c2cccc(NC(=O)c3ccco3)c2)nn1	.	.	.	.	.	.
O=C(CN1CCN(c2nc(-c3ccccc3)cs2)CC1)Nc1ccc2c(c1)OCO2	.	48.2	.	.	.	.
SMILES	PME-1 inh	PREPL inhibitor	Fam108B inh	LYPLA1 counter	GSTO1 counter	LYPLA2 inh
CCCN1C(=O)/C(=N\OCC(=O)NCC(F)(F)F)c2ccccc21	.	.	.	.	.	.
Cc1ccc(NC(=O)CCl)cc1S(=O)(=O)N1CCCCCC1	.	.	.	.	75.9	.
O=C(c1ccc2c(c1)CCN2S(=O)(=O)c1ccccc1)N1CCN(c2ccc(F)cc2)CC1	.	.	.	.	.	.
CCOCC(=O)Nc1cc(C(=O)OC)ccc1C(=O)OC	.	.	.	.	37	.
O=C(O)c1ccc(Cl)c2c1C1C=CCC1C(c1ccccn1)N2 (centres undefined)	.	.	.	.	.	.
O=C(N=Nc1c(O)n(Cc2ccccc2)c2ccccc12)c1cc2ccccc2cc1O	51.1	.	.	.	.	.
CC1=NN(c2ccc(C)cc2C)C(=O)C1C(c1cccc(O)c1)C1C(=O)N(c2ccc(C)cc2C)N=C1C (centres undefined)	.	.	.	.	55.0	.
